An excerpt weighted towards active compounds, which were near 3.4% of everything screened.
TEAD-YAP block: TEAD-YAP interaction inhibition. HEK-TIYL cells, TEAD-Gal4/YAP UAS-luciferase luminescence. inhibition, % at 9.12 µM. 640,000 compounds, 1.4% hits; in the data active = inhibition above about 32%;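 note: 0% = median of test compound wells and 100% = reference inhibitor wells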
FBW7 activator: activators of human E3 ligase FBW7; Q969H0; AlphaScreen FBW7–phospho-cyclin E peptide binding, activator screen; normalized activity (activation), % at 26.1 µM; 650,000 compounds, 0.13% hits; AID 1259310; in the data active = normalized activity above about 1.9%;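 note: purified mutant Fbw7 with reduced substrate affinity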
GPR151 ag: activators of human GPR151; Q8TDV0; PathHunter beta-arrestin GPR151 cells, luminescence; activation, % at 11.2 µM; 650,000 compounds, 1% hits; AID 1508602; in the data active = activation above about 4.9%;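 note: 0% = median of compound wells and 100% = cells with positive control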
MITF primary: blocks human microphthalmia-associated transcription factor; AlphaScreen MITF homodimerization, bead proximity signal; O75030; inhibition, % at 2.6 µM; 650,000 compounds, 0.91% hits; in the data active = inhibition above about 50%;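 note: 0% = vehicle wells with protein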
Target sequence (O75030 whole entry, looked up): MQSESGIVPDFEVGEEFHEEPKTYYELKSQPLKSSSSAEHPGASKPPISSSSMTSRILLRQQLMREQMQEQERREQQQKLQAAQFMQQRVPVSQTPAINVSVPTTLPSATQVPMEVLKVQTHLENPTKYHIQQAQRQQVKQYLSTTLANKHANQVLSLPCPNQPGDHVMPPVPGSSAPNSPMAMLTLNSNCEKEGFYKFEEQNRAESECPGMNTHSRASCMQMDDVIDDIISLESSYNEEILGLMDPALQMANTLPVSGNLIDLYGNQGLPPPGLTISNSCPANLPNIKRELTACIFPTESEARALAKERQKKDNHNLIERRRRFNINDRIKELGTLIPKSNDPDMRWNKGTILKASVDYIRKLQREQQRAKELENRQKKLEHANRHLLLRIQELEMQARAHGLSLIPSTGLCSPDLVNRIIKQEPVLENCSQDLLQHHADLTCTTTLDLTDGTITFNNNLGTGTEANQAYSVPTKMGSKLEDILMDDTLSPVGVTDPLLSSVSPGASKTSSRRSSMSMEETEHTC
Starred values were filed as active, the others as inactive.

SMILES	TEAD-YAP block	FBW7 activator	GPR151 ag	MITF primary
CCCCNC(=O)C(=O)NCc1ccccc1	-16	0	0	16
COc1cc(C2NC(=S)NC(C)=C2C(=O)Nc2ccccc2C)ccc1O (configuration not stated)	3	1	2	9
O=C(Nc1ccccc1)C1CC(=O)N(CCc2ccccc2)C(=Nc2ccccc2)S1 (configuration not stated)	7	0	1	-5
CCNC(=O)N1CCC(Cn2c(COc3ccccc3)nc3ccccc32)CC1	-8	0	0	3
c1cc(-c2noc(C3CCNCC3)n2)ccn1	3	0	3	3
O=C(Cc1ccccc1)NCCn1ncc2c(N3CCN(c4ccc(F)cc4)CC3)ncnc21	12	0	1	0
C/C(CC(=O)Nc1ccc(Cl)c(Cl)c1)=N\NC(=O)C(=O)NC(C)C	7	0	0	-13
Cc1cc(OCC(=O)Nc2nccs2)ccc1C(C)C	61*	0	-1	-4
Oc1ccc2ccccc2c1/C=N/c1ccccn1	1	0	0	1
CCCC1=C(C(=O)OCC)C(c2cccc(OC)c2)C(C#N)=C(N)O1 (configuration not stated)	4	0	0	-1
CC(C)(C)c1ccc(C2CC(=O)C=C(O)C2)cc1 (configuration not stated)	54*	1	1	18
CCOC(=O)C1=C(C)N(C)C(=S)NC1c1ccc(OCc2ccccc2)c(OCC)c1 (configuration not stated)	-19	0	0	3
Nc1nonc1-c1noc(-c2ccc(COc3ccccc3Br)cc2)n1	-5	0	2	1
O=c1[nH]c(N2CCCCC2)nc2c1CCN(Cc1ccc(O)c(O)c1)C2	-10	0	-1	82*
Nc1ccc2nc(-c3ccccn3)[nH]c2c1	-22	-2	-7	34
Cc1ccc(Cn2c(NCCO)nc3c2c(=O)n(C)c(=O)n3C)cc1	42*	0	0	-6
CC(=O)Nc1ccc(Nc2nc(-c3c(C)noc3C)nc3c2ncn3C2CCCCC2)cc1	-43	0	-2	-9
CNS(=O)(=O)c1ccccc1Nc1cc(Nc2ccccc2S(=O)(=O)NC)c(C(F)(F)F)cn1	1	0	2	21
Oc1ccc(/C=N/NC(=S)Nc2cccnc2)c(O)c1	4	-1	0	119*
O=C(O)C1Nc2c(Cl)cc(Cl)c(Cl)c2C2C=CCC12 (configuration not stated)	9	1	-1	58*
COc1ccc(-c2csc(Nc3ccc(C(=O)O)c(O)c3)n2)cc1C	-8	0	-1	2
CCC(=O)Nc1sc2c(c1-c1nc3ccccc3s1)CCN(CC)C2	54*	0	2	6
O=C1NC(=O)/C(=C/c2ccc(-c3ccc(O)c(C(=O)O)c3)o2)S1	-1	-1	-1	86*
COc1cc(CN2CCN(CC3CC=CCC3)CC2)cc(OC)c1O (configuration not stated)	-2	0	2	4
COc1cc(C2C(C(=O)OC(C)C)=C(C)NC3=C2C(=O)CCC3)c([N+](=O)[O-])cc1OC (configuration not stated)	10	0	0	-3
SMILES	TEAD-YAP block	FBW7 activator	GPR151 ag	MITF primary
CC1CCc2c(sc(NC(=O)c3ccco3)c2C(=O)O)C1 (configuration not stated)	33*	0	-2	-6
Cc1cccc(-n2ncc3c(NC4CCCCCC4)ncnc32)c1	47*	0	1	4
O=S(=O)(c1ccc(Cl)cc1)N1CCN(Cc2ccccc2C(F)(F)F)CC1	-13	0	0	-2
Cc1ccc(OCc2nc(-c3ccccn3)no2)c(Br)c1	39*	0	-7	4
CCOC(=O)c1c(C)oc2c1cc(NS(=O)(=O)c1ccc(OC)cc1)c1ccccc12	51*	0	0	10
CC1CCN(c2ncnc3c2cnn3-c2ccc(Cl)cc2)CC1	20	0	1	4
COc1cc2nc(Nc3ccnn3C)nc(Nc3cc(OC)c(OC)c(OC)c3)c2cc1OC	64*	0	1	8
O=c1c(-c2ccc(Cl)cc2)coc2cc(O)ccc12	16	0	-4	4
COC(=O)c1ccc(C(=O)Nc2nc3c(s2)CCCC3)cc1	-77	0	-4	-10
CC(=O)NNC(=O)C12CC3CC(C1)CC(c1ccc(C)cc1)(C3)C2	-3	0	0	-4
CCOC(=O)C1CCCN(Cc2ccccc2)C1 (configuration not stated)	-8	0	-1	6
CC(=O)Nc1ccccc1OC1OC(CO)C(O)C(O)C1NC(C)=O (configuration not stated)	2	0	-1	20
CCOC(=O)N1CCN(S(=O)(=O)c2cc(C(=O)Nc3ccc(Oc4ccccc4)cc3)ccc2F)CC1	22	0	-1	-1
CCOc1ccc(NC(=O)CC2S/C(=N\N=C3/C=C(C)CC(C)(C)C3)NC2=O)cc1 (configuration not stated)	7	0	2	15
CCc1ccccc1NC(=O)c1ccc(NCc2ccc(OC)cc2)c([N+](=O)[O-])c1	57*	0	0	2
O=C(NCCc1c[nH]c2ccccc12)/C(=C\c1ccco1)NC(=O)c1cccs1	0	0	1	9
O=C(NCC1CCCN(Cc2cccn2-c2ccccn2)C1)c1n[nH]c2ccccc12 (configuration not stated)	70*	0	1	17
O=C(Nc1ccc(N2CCOCC2)cc1)c1cccc(Cl)n1	60*	0	-11	12
O=C(c1cc(COc2cccc3cnccc23)on1)N1CCCC(CCCO)C1 (configuration not stated)	65*	0	0	10
CCCCN(CC)C(=O)c1ccc(OC)c([N+](=O)[O-])c1	14	0	-1	2
COc1ccc(N2CCN(Cc3ccsc3)CC2)cc1	-1	1	-1	67*
COc1ccc(CNc2c(-c3ccc(O)cc3O)nc3cnccn23)cc1	65*	0	0	-4
COC(=O)C1CCN(CC(=O)Nc2ccc3[nH]c(=O)[nH]c3c2)CC1	7	0	-1	13
CCOC(=O)C1=CS/C(=C2/C(=S)C(C)(C)Nc3c(OCC)cccc32)S1	-5	0	0	53*
NC(=O)c1ccsc1NC(=O)CSc1nnc(-c2ccco2)n1-c1ccccc1	43*	0	1	5
COc1ccc(-c2cc(=O)c3c(O)cc(O)cc3o2)cc1O	-48	0	-1	8
COc1cc(NC(=O)c2ccc(-c3c(C)nn(C)c3C)s2)cc(OC)c1OC	51*	0	-1	12
Cc1cccc(CC(=O)Nc2cnn(-c3cccc(C(=O)N4CCCO4)c3)c2)c1	5	0	0	-12
CN(C)c1ccc(/C=N/NC(=O)c2n[nH]c3c2CCC3)cc1	35*	0	1	10
